In PubChem BioAssay (Tox21):
Results filed as inconclusive are left out. Where a call stands in place of a potency, no number is given. Activity calls are given as the source filed them. Calls come from the whole dose curve.

Test: Nuclear factor erythroid 2-related factor 2/antioxidant responsive element (Nrf2/ARE) small molecule agonists: luciferase reporter gene qHTS assay in human keratinocytes (AID 1919969); note: nearly all actives have a fitted effect of over 35% in size
Settings: KeratinoSens HaCaT ARE-luciferase, luminescence, 24 h; series mostly up to 92.4 µM
From the text: National Center for Advancing Translational Sciences [NCATS]
Division of Preclinical Innovation [DPI]
U.S. Environmental Protection Agency [EPA]
National Institutes of Environmental Health Sciences [NIEHS]
National Toxicology Program [NTP]
U.S. Food and Drug Administration [FDA]
Oxidative stress has been implicated in the pathogenesis of a variety of diseases ranging from cancer to neurodegeneration. The antioxidant response element (ARE) signaling pathway plays an important role in the amelioration of oxidative stress. The KeratinoSens (Givaudan, Switzerland) is an in vitro test method which quantifies luciferase induction as a measure of activation of Keap1-Nrf2-antioxidationt/electrophile response element (ARE) dependant pathway in HaCaT human keratinocytes stably transfected with a selectable plasmid. The KeratinoSens assay is a cell-based assay with a reporter cell line to detect potential skin sensitizers by their ability to induce the Nrf2/ARE-response. The activation of the report gene under culture conditions can be detected by ONE-Glo Luciferase Assay System (Promega, Madison, WI). This cell line has been used to screen the Tox21 10K compound library to identify agonists that induce oxidative stress. The cytotoxicity of the Tox21 compound library against the KS-ARE cell line was tested in parallel by measuring the cell viability using CellTiter- Fluor assay system (Promega, Madison, WI) in the same wells.
HaCaT derived cell line KeratinoSens were dispensed at 1,500 cells/5uL/well in 1536-well white wall/solid bottom plates using a Multidrop Combi (ThermoFisher Scientific, Waltham, MA) dispenser. After the assay plates were incubated at 37 C/5% CO2 for 5 h, 23 nL of compounds dissolved in DMSO, positive controls or DMSO only was transferred to the assay plate by a pintool workstation (Kalypsys, San Diego, CA). The plates were incubated at 37 C/5% CO2 for 23 h, followed by addition of 1uL/well of CellTiter-Fluor reagent into the assay plates using a Flying Reagent Dispenser (Aurora Discovery, San Diego, CA) for cell viability readout that measures cytotoxicity. After 1 h incubation at 37 C/5% CO2 the fluorescence intensity was measured using a ViewLux (PerkinElmer, Shelton, CT) plate reader. Then 4uL/well of One-Glo were added using a Flying Reagent Dispenser. After the plates were incubated at room temperature for 30 min, the luminescence intensity in the assay plates was measured using ViewLux plate reader.
Potency is the fitted concentration of half-maximal effect.

| Structure (SMILES) | Potency | activity, positive = activation |
| --- | --- | --- |
| CCCCC(CC)COP(=O)(O)O (stereo not given) | inactive |  |
| NC(=O)c1ccccc1C(N)=O | 68.9 µM (active) |  |
| O=C(O)c1nc(Cl)c(Cl)c(Cl)c1Cl | 30.6 µM (active) |  |
| c1ccc2c(c1)CCCC2C1=NCCN1 (stereo not given) | inactive |  |
| O=C(O)Cn1cnnn1 | inactive |  |
| Cc1ccc(O)c(N)c1 | 24.4 µM (active) |  |
| Cc1onc(-c2c(Cl)cccc2Cl)c1C(=O)Cl | inactive |  |
| CCCCCCOC(=O)CCCCCCCC(=O)OCCCCCC | inactive |  |
| O=c1[nH]sc2ccccc12 | 12.2 µM (active) |  |
| CC1(C)CCC[C@]2(C)[C@H]3CCO[C@]3(C)CC[C@@H]12 | inactive |  |
| OCCN1CCN(CCCN2c3ccccc3Sc3ccc(Cl)cc32)CC1 | inactive |  |
| O=C(Cl)c1ccc(Cl)cc1Cl | inactive |  |
| O=C1C=CC(=O)N1c1ccccc1 | 15.4 µM (active) |  |
| CCCCCC/C=C/C=O | inactive |  |
| Cc1[nH]c(C)c(Cl)c(=O)c1Cl |  | 3.75% [at 19 µM] (inactive) |
| Cc1ccc(C#N)cc1 | inactive |  |
| N[C@@H](C(=O)N[C@@H]1C(=O)N2C(C(=O)O)=C(Cl)CS[C@H]12)c1ccccc1 |  | -7.33% [at 8.39 µM] (inactive) |
| CCc1ncc(C)[nH]1 | inactive |  |
| Cc1ccc(S(=O)(=O)NC(=O)NC2CCCCC2)cc1 | inactive |  |
| NC(=O)Cn1c(=O)cc(CCN2CCN(c3nccc4sccc34)CC2)c2ccc(F)cc21 | inactive |  |

| Structure (SMILES) | Potency | activity, positive = activation |
| --- | --- | --- |
| NCCCOCCOCCOCCCN | inactive |  |
| CC(C)CO | inactive |  |
| CCC(Cl)C(Cl)C(Cl)CC(Cl)C(Cl)C(C)Cl (stereo not given) | 48.6 µM (active) |  |
| O=C(/C=C/c1ccccc1)NCCO | inactive |  |
| c1ccc(Cc2ccccc2)cc1 | inactive |  |
| CN(C)C(=O)COC(=O)Cc1ccc(OC(=O)c2ccc(N=C(N)N)cc2)cc1 | inactive |  |
| O=c1[nH]c(=O)n([C@H]2C[C@H](O)[C@@H](CO)O2)cc1F | inactive |  |
| Nc1ccn([C@@H]2O[C@H](CO)[C@@H](O)C2O)c(=O)n1 (stereo not given in full) | inactive |  |
| O=S(=O)(O)c1cc(Cl)c(Cl)cc1Cl | inactive |  |
| COc1cc2nc(N(C)CCCNC(=O)C3CCCO3)nc(N)c2cc1OC (stereo not given) | inactive |  |
| Cc1ccccc1C(=O)Nc1ccc(C(=O)N2CCCC(O)c3cc(Cl)ccc32)c(C)c1 (stereo not given) | inactive |  |
| C=CC(=O)N1CCOCC1 | inactive |  |
| COc1cc(C(C)(C)C)c(O)c(C(C)(C)C)c1 | 48.6 µM (active) |  |
| O=C1c2c(O)ccc([N+](=O)[O-])c2C(=O)c2c([N+](=O)[O-])ccc(O)c21 | 6.06 µM (active) |  |
| Nc1cc(Cl)c([N+](=O)[O-])cc1O | inactive |  |
| O=C1Cc2cc(CCN3CCN(c4nsc5ccccc45)CC3)c(Cl)cc2N1 | inactive |  |
| COc1cc(S(=O)(=O)Nc2ccccc2)c(OC)cc1N | inactive |  |
| CC1=CC(=O)CCC1 | inactive |  |
| C(=C(c1ccccc1)c1ccccc1)c1ccccc1 | 27.3 µM (active) |  |
| COc1ccc(S(=O)(=O)N2C(=O)[C@@](c3ccccc3OC)(N3C[C@H](O)C[C@H]3C(=O)N(C)C)c3cc(Cl)ccc32)c(OC)c1 | inactive |  |
